Compound activity as filed in PubChem BioAssay.
Pf growth 48h – inhibits P. falciparum growth in the first generation, 48 h. actives 5.9% (n = 310,000). Potency, µM (top dose mostly 28.7 µM), most hits filed as inhibitors. P. falciparum luciferase growth in erythrocytes, 48 h
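Luciferase-expressing parasites in RBCs, 2% Hct / 0.1% parasitemia final; RPMI 1640 + 0.5% Albumax; 37 C, 5% CO2, one generation; luminescence read-out, lower signal = inhibition.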
Lassa entry inh – Lassa virus entry inhibition; Lassa virus pseudotype entry inhibition, cell reporter; Potency, µM (top dose mostly 37.9 µM), usual class: inhibitors; actives 1.2% (n = 300,000); AID 540256; calls by dose curve; tested in HEK293 cells; further: nearly all actives have a fitted effect of over 50% in size
HCV inh – blocks hepatitis C virus; Huh7.5.1 HCVcc-Cre infection, luciferase reporter, 44 h; Potency, µM (titrated, usually from 41.8 µM), actives largely listed as inhibitors; actives 3.4% (n = 340,000); AID 651820
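1,000 cells/well; 4 h culture; + compound; + HCVcc-Cre (~0.5 moi); 44 h; luciferase substrate, RT 15 min; read 15 sec.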
Pf growth 96h – P. falciparum growth inhibition at 96 hours; actives 6.9% (n = 320,000); AID 504834; P. falciparum luciferase reporter growth, 96 h; Potency, µM (highest dose often 28.7 µM), hits mostly inhibitors
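Cell-based qHTS: luciferase-tagged P. falciparum in erythrocytes (2% hematocrit, 0.05% parasitemia final) incubated with compounds for 96 hours, 37 C, 5% CO2; luciferase detection reagent then added and luminescence measured.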
HCMV inh – human cytomegalovirus inhibition; HFF cells, HCMV-luciferase reporter, 72 h; hits give low values; activity change, negative = inhibition, % at 57.5 µM; actives 4.5% (n = 410,000); AID 1259415; in the data active means activity change below about -60%; inconclusive means no clear call, values can overlap the other calls; inactive means above about -39%
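Two-dose cell screen: HFF monolayers treated with compounds and infected with luciferase-expressing HCMV at 1 PFU/cell, 72 h at 37C, then lysed for luciferase measurement.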
Marburg entry inh – inhibitors of Marburg virus binding or cell entry; Marburg virus pseudotyped entry inhibition, cell reporter; Potency, µM (highest dose often 37.8 µM), usual class: inhibitors; actives 1.8% (n = 300,000); AID 540276; calls by dose curve; tested in HEK293 cells
Large screens that a line does not name were inactive. In the library only some 14% were active in any assay of this set; here they are far more common. Unless noted, the call rests on the fitted dose curve; in most records, active means well fitted inhibition curve with a large enough effect; inconclusive means small, poorly fitted or top-dose-only effect, or another doubt; inactive means no such curve, though single readings can be large or run the other way.

O=C1C2C(C(=O)N1/N=C/c1cc(Br)cc([N+](=O)[O-])c1O)C1C=CC2C12CC2 (stereo unspecified)	Pf growth 48h inconclusive, Pf growth 96h 12µM
COc1ccc(N2C(=O)CCC(C(=O)O)C2c2ccc(F)cc2)cc1 (stereo unspecified)	Pf growth 96h 2.62µM
CCCNC(=O)CCCN1C(=O)CCn2nc(-c3cccn3C)cc21	none (no result: Pf growth 48h, HCV inh, Pf growth 96h, Marburg entry inh)
COc1ccc(C(c2sc3nc(C)nn3c2O)N2CCC(O)CC2)cc1OC (stereo unspecified)	none (no result: Lassa entry inh, Marburg entry inh)
CS(=O)(=O)N1CCc2cc(C(=O)Nc3ccc(S(N)(=O)=O)cc3)ccc21	none (no result: Pf growth 48h, HCV inh, Pf growth 96h)
CCS(=O)(=O)c1ncc(Cl)c(C(=O)N2CCN(c3cccc(Cl)c3)CC2)n1	Lassa entry inh inconclusive, HCMV inh -100.6, Marburg entry inh 5.62µM (no result: Pf growth 48h, HCV inh, Pf growth 96h)
Cc1ccc(-n2ncc3c(Nc4cccc(C(F)(F)F)c4)ncnc32)cc1C	Lassa entry inh inconclusive, HCMV inh -65 (no result: Pf growth 48h, HCV inh, Pf growth 96h, Marburg entry inh)
N#CCCN1CCN(S(=O)(=O)c2ccc(C3CCCCC3)cc2)CC1	HCV inh inconclusive, HCMV inh inconclusive (no result: Lassa entry inh, Marburg entry inh)
O=C(CSc1nnc(CCc2ccccc2)n1-c1ccc(Cl)cc1)c1ccccc1	Lassa entry inh inconclusive, Pf growth 96h inconclusive
c1ccc(CCSc2ncnc3nc[nH]c23)cc1	HCV inh 13µM, HCMV inh inconclusive, Marburg entry inh inconclusive
Cc1ccc(OCC(=O)N[C@@H](C)c2nnc3ccccn23)cc1C	none (no result: Lassa entry inh, Marburg entry inh)
Cc1ccc2c(c1)c1c(n2CC(O)CNC(C)(C)C)CCCC1 (stereo unspecified)	HCV inh inconclusive, Pf growth 96h inconclusive (no result: Pf growth 48h, Lassa entry inh, Marburg entry inh)
Cc1csc(NC(=O)CSc2nnc3ncccn23)n1	Pf growth 96h inconclusive, HCMV inh -87
O=C(CSc1ccc(Cl)cc1)Nc1ccccc1N1CCN(C(=O)c2ccccc2)CC1	Pf growth 48h inconclusive, Lassa entry inh 15.8µM, Pf growth 96h inconclusive, Marburg entry inh inconclusive
OC(CN1CCCCC1)Cn1c2ccccc2c2cc(Br)ccc21 (stereo unspecified)	Pf growth 48h 11.7µM, Lassa entry inh inconclusive, HCV inh inconclusive, Pf growth 96h 9.28µM, Marburg entry inh inconclusive
CCN(CC)CCC(O)(c1ccccc1)C1CCCCC1 (stereo unspecified)	Pf growth 48h inconclusive (no result: Lassa entry inh, Marburg entry inh)
COCCNC(=O)c1c(NC(=O)c2cc(=O)c3cc(C)cc(C)c3o2)sc2c1CCCC2	none (no result: Pf growth 48h, HCV inh, Pf growth 96h)
CC(C)NC(=O)CSc1nnc(CNC(=O)OC(C)(C)C)n1C	Pf growth 48h 1.9µM, Marburg entry inh inconclusive
O=C1N(Cc2cccc(Cl)c2)C[C@@H]2C[C@@H](c3cccn3-c3ccccn3)N3CCC[C@@]123	Pf growth 48h 12µM, Lassa entry inh inconclusive, HCV inh 6.3µM, Pf growth 96h inconclusive, Marburg entry inh inconclusive
CCOC(=O)c1[nH]c2c(c1-c1ccccc1)C(=O)CC(c1ccc(OC)c(OC)c1)C2 (stereo unspecified)	Pf growth 48h inconclusive, HCV inh inconclusive, Pf growth 96h 10µM, HCMV inh inconclusive
CSc1ncccc1C(=O)N1CCCC(C(=O)c2ccc3ccccc3c2)C1 (stereo unspecified)	Lassa entry inh 11.2µM, HCV inh inconclusive, Pf growth 96h inconclusive, Marburg entry inh inconclusive
O=C(NCCS(=O)(=O)N1CCN(c2ccccc2)CC1)c1ccc(Br)o1	none
Cc1ccc2c(c1)c(C)c(C)n2CC(O)CN1CCOCC1 (stereo unspecified)	Pf growth 48h 11.7µM
COc1ccc(S(=O)(=O)N2CCCCCC2)cc1NC(=O)CN1C(=O)NC(C)(c2ccccc2)C1=O (stereo unspecified)	Pf growth 48h 9.28µM, HCV inh inconclusive, Pf growth 96h 4.15µM, Marburg entry inh inconclusive
Cc1ccc(/C=C/C(=O)c2c(C)nc3ccccn23)cc1	HCMV inh -88.1, Marburg entry inh inconclusive
CCC(=O)Nc1ccccc1-c1nc2ccccc2n(C(C)C(=O)Nc2ccc(OC)cc2)c1=O (stereo unspecified)	none (no result: Pf growth 48h, HCV inh, Pf growth 96h)
COc1ccc(NC(=S)N(CCN(C)C)C(C)c2ccco2)cc1 (stereo unspecified)	Lassa entry inh inconclusive, Pf growth 96h inconclusive, HCMV inh -62, Marburg entry inh inconclusive
Cc1cc(-c2ccc(C)c(S(=O)(=O)N(Cc3cccs3)C(C)C)c2)on1	HCMV inh -77.0 (no result: Pf growth 48h, HCV inh, Pf growth 96h, Marburg entry inh)
